Assay in all cases: NCI-60 one-dose screen, 48 h (100 = growth as untreated, 0 = no growth, -100 = all killed)
The subject of assay [1] is NCI-H23 lung. The following applies: 10 µM unless noted.
For assay [2], the system named is NCI-H226 lung. The following applies: 10 µM unless noted.
Assay [3] relates to NCI-H322M lung. Conditions: 10 µM unless noted.
The test system of assay [4] is NCI-H460 lung. The following applies: 10 µM unless noted.
Assay [5] concerns HOP-92 NSCLC. Conditions: 10 µM.
The test system of assay [6] is NCI-H522 lung. The following applies: 10 µM.
Assay [7] deals with A549/ATCC NSCLC. Conditions: 10 µM unless noted.
The subject of assay [8] is 786-0 renal. Conditions: 10 µM unless noted.
The test system of assay [9] is DU-145 prostate. The following applies: 10 µM unless noted.
In assay [10] the test system is K-562 leukemia. The following applies: 10 µM unless noted.
The subject of assay [11] is MALME-3M melanoma. Conditions: 10 µM unless noted.
In assay [12] the test system is MDA-MB-231 breast. The following applies: 10 µM unless noted.
The test system of assay [13] is RXF 393 renal. Conditions: 10 µM unless noted.
Assay [14] has as its system SF-268 CNS. The following applies: 10 µM unless noted.
The test system of assay [15] is SF-295 CNS. Conditions: 10 µM unless noted.
The subject of assay [16] is SF-539 CNS. Conditions: 10 µM unless noted.
For assay [17], the system named is UACC-257 melanoma. Conditions: 10 µM unless noted.
The test system of assay [18] is M14 melanoma. The following applies: 10 µM unless noted.
Assay [19] has as its system COLO 205 colon. Conditions: 10 µM unless noted.

The panel holds about 83,000 compounds, 20% with a hit somewhere; the sample as a whole holds those more often.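 Testing used 96-well plates and a 48-hour single-concentration exposure. Example: -40 means 40% of the starting cells died.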 Values without a mark were called inactive. Active and inactive are the calls of the source. How the source made its calls: active means growth percent below 10; inactive means the rest.

With `O=C(Nc1ccccc1)Nc1ccc(Nc2ncnc3sc4c(c23)CCCC4)cc1`, the growth is 100% in [1]; 89.9% in assay [2]; 106% in assay [3]; 104% in [4]; 101% in [5]; 93% in assay [6]. The growth in assay [7] is 73.9%; in assay [8] it was 110%; in [9], 109%; in assay [10], 99.8%; in [11], 102%; in assay [12], 91.7%. The growth in [13] is 102%; in assay [14], 100%; in assay [15] it was 102%; in [16], 104%; in assay [17], 93.5%; in assay [18], 103%.
For the molecule `O=C(/C=C1\C(=O)N(Cc2ccc([N+](=O)[O-])cc2)c2ccccc21)c1ccc(OCCN2CCCCC2)cc1`, the growth was -10.4% (active) in assay [1]; -41.1% (active) in [2]; 49.2% in assay [3]; 39% in assay [4]; -74.5% (active) in [5]; -75% (active) in assay [6]. Also, the growth in [7] is 48.2%; in assay [8], -88.1% (active); in assay [19], -49.5% (active); in [9], -35.3% (active); in [10] it was -35.2% (active); in assay [12], -60.8% (active). The growth was -90.7% (active) in [13]; -35.4% (active) in assay [14]; 49.7% in assay [15]; -84.6% (active) in assay [16]; -4.94% (active) in assay [17]; -59.4% (active) in assay [18].
With `CCOP1(=O)CC(C)=C(Cl)C(P(=O)(O)O)C1` (centres undefined), the growth is 93.3% in assay [1]; 99.9% in [2]; 108% in assay [3]; 114% in assay [4]; 89.1% in [5]; 89.7% in [6]. Moreover, the growth in assay [7] was 94.8%; in [19], 110%; in assay [9] it was 109%; in assay [10], 101%; in assay [11], 95.1%; in [12], 100%. Further, the growth in [13] is 96%; in [14] it was 109%; in [15], 109%; in assay [16] it was 105%; in assay [17] it was 87.3%.
For `O=[N+]([O-])c1ccc(-c2ncc(-c3ccc(O)cc3O)[nH]2)cc1`, the growth in assay [1] is 105%; in [2], 102%; in assay [3], 116%; in assay [4], 109%; in assay [5], 88.5%; in [6] it was 124%. In addition, the growth in assay [7] is 44.9%; in assay [19], 112%; in assay [9], 143%; in assay [10] it was 95.6%; in [11], 218%; in assay [12], 104%. For the same molecule, the growth in assay [14] was 101%; in assay [16], 118%; in assay [17] it was -43.6% (active); in [18], 135%.
In the case of `COC(=O)c1ccc2[nH]c(O)c(C(=Nc3ccc(N(C)C(=O)CN4CCN(C)CC4)cc3)c3cccc(OC)c3)c2c1`, the growth in assay [1] was 7.62% (active); in [2], 32.4%; in assay [3], 21.8%; in assay [4] it was 7.31% (active); in assay [6] it was 12.1%; in assay [7] it was 9.85% (active). For the same molecule, the growth in [8] was 10.4%; in [19], -55.8% (active); in assay [9] it was 8.57% (active); in [10] it was 3.85% (active); in assay [11] it was -16.3% (active); in assay [12] it was 13.1%. Further, the growth in assay [13] is -55.7% (active); in assay [14] it was 6.71% (active); in assay [15], 29.9%; in assay [16], -11.2% (active); in [17], 31.8%; in assay [18], 8.85% (active).
As to `CC1=C[C@@H]2c3c(c(O)c(O)c4oc5cc(O)cc(O)c5c(=O)c34)[C@@H](c3cc(O)c(O)c4oc5cc(O)cc(O)c5c(=O)c34)[C@@H]2C(C)(C)C1`, the growth was -20.3% (active) in assay [1]; 8.46% (active) in assay [2]; 16.9% in [3]; -28.3% (active) in [4]; -15% (active) in assay [5]; -60.8% (active) in assay [6]. Further, the growth in assay [7] was 9.43% (active); in assay [8], -40.3% (active); in [9], 20.7%; in [11] it was -10.3% (active); in assay [12] it was -38.2% (active); in assay [14], 3.54% (active). The growth in assay [15] is -26.7% (active); in [16], -5.82% (active); in assay [17] it was 27%; in [18] it was -47% (active).
As for `CCCCCc1ccnc(CC(=O)c2ccc(OC)cc2)c1`, the growth in assay [1] was 93.8%; in assay [2], 88.6%; in assay [3] it was 104%; in assay [4], 95.2%; in [5], 69.5%; in [6] it was 66.6%. The growth in [8] is 98.9%; in assay [19], 87.3%; in assay [9] it was 105%; in [10], 68.1%; in [11] it was 90.3%; in assay [12] it was 98%. Besides, the growth in assay [13] is 106%; in [14], 98.7%; in [15], 97.4%; in assay [16], 97.2%; in assay [17], 90.9%; in assay [18] it was 99.2%.
For the molecule `Cc1cc2c(-c3nc4ccccc4n3C)c(O)c(O)cc2c(O)c1-c1c(C)cc2c(-c3nc4ccccc4n3C)c(O)c(O)cc2c1O`, the growth in [1] was 24.7%; in assay [2], 68.1%; in assay [3], 73%; in [4], 7.3% (active); in [6] it was 41.4%; in assay [7], 26.7%. The growth was 76% in [8]; 4.14% (active) in assay [19]; 43.5% in assay [9]; 37.5% in [10]; 86.1% in assay [11]; 57.3% in assay [12]. The growth in assay [13] was 62.7%; in [14], 38.5%; in [15], 26%; in assay [16], 22.1%; in assay [17], 82.9%; in [18] it was 34.9%.

Source of the values: PubChem BioAssay (NCI).
